Values without a mark were called inactive. Active and inactive are the calls of the source.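 Rule for the calls: active = mean inhibition over 43.08%, the solvent-only control mean plus 3 SD; inactive = the rest.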
What follows are compounds tested against Nuclear receptor coactivator 3 (Homo sapiens) (UniProt Q9Y6Q9) (assay: NCOA3 GAL4-fusion reporter inhibition – cell-based, luminescence, quadruplicate, confirmation (AID 588792;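 note: 0% = DMSO treated cells and 100% = gossypol at 36 µM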)). Conditions: HEK293 GAL4-SRC3 luciferase reporter, at 3.6 µM, hits give high values.
Nuclear receptor coactivator 3 (Homo sapiens), sequence (Q9Y6Q9 whole entry, looked up, the tested form may be a part): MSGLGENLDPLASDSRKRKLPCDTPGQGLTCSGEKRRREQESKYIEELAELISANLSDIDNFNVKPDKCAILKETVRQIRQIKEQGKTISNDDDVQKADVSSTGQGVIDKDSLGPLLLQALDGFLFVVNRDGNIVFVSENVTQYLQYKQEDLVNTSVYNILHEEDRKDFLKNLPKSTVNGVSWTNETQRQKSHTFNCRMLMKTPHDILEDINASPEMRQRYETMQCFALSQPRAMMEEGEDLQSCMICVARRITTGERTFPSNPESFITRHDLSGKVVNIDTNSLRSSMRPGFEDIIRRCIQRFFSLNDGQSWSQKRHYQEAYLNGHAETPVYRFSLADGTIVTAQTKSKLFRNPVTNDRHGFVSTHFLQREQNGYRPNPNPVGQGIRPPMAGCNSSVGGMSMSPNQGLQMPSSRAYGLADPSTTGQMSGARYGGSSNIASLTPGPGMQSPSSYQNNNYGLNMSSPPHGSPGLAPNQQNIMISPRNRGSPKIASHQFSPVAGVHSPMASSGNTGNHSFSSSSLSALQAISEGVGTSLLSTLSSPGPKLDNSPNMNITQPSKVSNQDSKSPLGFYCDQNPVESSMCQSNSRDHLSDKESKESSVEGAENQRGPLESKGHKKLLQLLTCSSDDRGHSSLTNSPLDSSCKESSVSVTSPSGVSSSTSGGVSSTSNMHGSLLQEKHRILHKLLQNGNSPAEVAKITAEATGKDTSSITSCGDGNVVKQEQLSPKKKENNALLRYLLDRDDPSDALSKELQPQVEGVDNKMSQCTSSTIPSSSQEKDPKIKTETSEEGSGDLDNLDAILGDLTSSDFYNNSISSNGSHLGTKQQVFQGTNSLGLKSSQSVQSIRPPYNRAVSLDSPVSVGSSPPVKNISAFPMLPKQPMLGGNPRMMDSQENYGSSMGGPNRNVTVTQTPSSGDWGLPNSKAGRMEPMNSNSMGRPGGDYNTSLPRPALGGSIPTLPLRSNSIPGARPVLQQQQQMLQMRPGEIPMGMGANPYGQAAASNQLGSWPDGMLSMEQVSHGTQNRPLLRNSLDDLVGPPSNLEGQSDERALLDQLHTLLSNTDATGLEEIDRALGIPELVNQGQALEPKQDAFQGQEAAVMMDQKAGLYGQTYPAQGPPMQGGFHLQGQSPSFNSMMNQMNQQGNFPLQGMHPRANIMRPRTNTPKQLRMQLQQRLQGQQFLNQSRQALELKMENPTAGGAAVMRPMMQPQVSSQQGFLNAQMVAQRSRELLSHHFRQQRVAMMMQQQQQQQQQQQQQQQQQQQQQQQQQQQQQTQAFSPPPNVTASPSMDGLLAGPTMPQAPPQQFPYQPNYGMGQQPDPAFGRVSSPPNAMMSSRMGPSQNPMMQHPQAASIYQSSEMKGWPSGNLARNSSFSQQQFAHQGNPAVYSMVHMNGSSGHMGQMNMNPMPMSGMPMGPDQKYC

Question: `Cc1sc(NC(=O)Cc2ccc3c(c2)OCO3)nc1-c1ccc2c(c1)CCN2C(=O)c1ccc(F)cc1` was tested. Which inhibition did it give?
Answer: Its inhibition is 13.6%.

Question: For `COc1ccc(NC(=O)c2cc([N+](=O)[O-])ccc2O)cc1`, which inhibition is on record?
Answer: The inhibition was 42.1%.

Question: With `Cc1cc(C(=O)NNc2ccc(F)cc2)no1` as the compound, how does the inhibition read?
Answer: The inhibition was 9%.

Question: `C(=Cc1cnc2ccccc2n1)c1ccc2c(c1)OCO2` was tested. Which inhibition did it give?
Answer: The inhibition was 58.3% (active).

Question: `Cc1nc2ccc(NC(=O)c3ccc(Cl)c(S(=O)(=O)N(C)c4ccccc4)c3)cc2s1` was tested. Which inhibition did it give?
Answer: Its inhibition is 19.2%.

Question: With `Cn1c(/C=C/c2ccc(Cl)cc2)c([N+](=O)[O-])c(=O)n(C)c1=O` as the compound, how does the inhibition read?
Answer: Its inhibition is 39.6%.

Question: Which inhibition does the source give for `CCOc1ccc(-n2c(C)c(C(C)=O)c3cc(OC(C)=O)ccc32)cc1` here?
Answer: The inhibition was 67.3% (active).

Question: With `Cc1ccc(C(=O)NCCn2cc(SCC(=O)Nc3nnc(C)s3)c3ccccc32)cc1` as the compound, how does the inhibition read?
Answer: Its inhibition is 18.6%.

Question: `Nc1nc(=O)n(C2OC(CO)C(O)C2O)cc1F` (centres undefined) was tested. Which inhibition did it give?
Answer: Its inhibition is 13.6%.

Question: With `Cn1c(Sc2ccc(Cl)cc2)c(C=O)c2ccccc21` as the compound, how does the inhibition read?
Answer: Its inhibition is 52.3% (active).

Question: For `CC[n+]1ccccc1/C=C/c1ccc(N(C)C)cc1`, which inhibition is on record?
Answer: Its inhibition is 15.6%.

Question: Which inhibition does the source give for `CC(=O)N(C(C)=O)c1ncc2c([nH]c3ccccc32)c1C#N` here?
Answer: The inhibition was 47.9% (active).

Question: For `O=C(NCc1cccs1)c1nc2c(nnn2Cc2ccccc2Cl)c(=O)[nH]1`, which inhibition is on record?
Answer: The inhibition was 84.2% (active).

Question: Which inhibition does the source give for `c1nc2sc3c(c2c2nnnn12)CCCC3` here?
Answer: The inhibition was 28%.

Question: Which inhibition does the source give for `Cn1c(/C=C/c2ccc(Cl)cc2Cl)c([N+](=O)[O-])c(=O)n(C)c1=O` here?
Answer: Its inhibition is 62.2% (active).

Question: Which inhibition does the source give for `CC(=O)c1ccc(Nc2ncnc3ccc(Br)cc23)cc1` here?
Answer: Its inhibition is 49.5% (active).

Question: How did the inhibition turn out when `Cn1c(=O)c2c(nc(NCc3ccco3)n2C/C=C/c2ccccc2)n(C)c1=O` was run?
Answer: The inhibition was 36.4%.

Question: How did the inhibition turn out when `O=C(Nc1nc(-c2ccc(S(=O)(=O)N3CCOCC3)cc2)cs1)c1ccccc1` was run?
Answer: The inhibition was 0.95%.

Question: For `CC(C)c1ccc(/C=N/Nc2ccc(C(=O)O)cc2)cc1`, which inhibition is on record?
Answer: The inhibition was -6.28%.

Question: With `O=c1[nH]cc(F)c(=O)[nH]1` as the compound, how does the inhibition read?
Answer: Its inhibition is 14.7%.

Question: For `CC(C)n1cc(/C=C/c2cc[n+](C)cc2)c2ccccc21`, which inhibition is on record?
Answer: The inhibition was 14%.

Question: `CN(C(=O)COC(=O)/C=C/c1cccc([N+](=O)[O-])c1)C1CCS(=O)(=O)C1` (centres undefined) was tested. Which inhibition did it give?
Answer: Its inhibition is 39.1%.

Question: With `Cc1cc(=O)[nH]c(Nc2cccc(C(F)(F)F)c2)n1` as the compound, how does the inhibition read?
Answer: Its inhibition is 38.8%.

Question: With `COc1ccc2cc3c(N)nn(C(=O)c4ccc(Cl)c([N+](=O)[O-])c4)c3nc2c1` as the compound, how does the inhibition read?
Answer: The inhibition was 70.2% (active).

Question: With `CCOC(=O)C(=Cc1ccccc1OC)C(=O)OCC` as the compound, how does the inhibition read?
Answer: The inhibition was 27.3%.

Question: `Cn1c(=O)c2c(nc(Oc3ccc4ccccc4c3)n2C)n(C)c1=O` was tested. Which inhibition did it give?
Answer: The inhibition was 47.5% (active).

Question: With `O=C(Nc1c2ccccc2nc2ccccc12)C(Cl)(Cl)Cl` as the compound, how does the inhibition read?
Answer: Its inhibition is -27%.

Question: How did the inhibition turn out when `CC(=O)Nc1ccc(SCC(=O)c2cc(C)n(-c3ccccc3)c2C)cc1` was run?
Answer: Its inhibition is 30.3%.

Question: For `COc1ccc(Cc2nnc(SCc3ccc([N+](=O)[O-])cc3)o2)cc1`, which inhibition is on record?
Answer: Its inhibition is 26.2%.

Question: Which inhibition does the source give for `COC1CC(C)C(OC)c2cc(O)cc(c2O)NC(=O)C(C)=CC=CC(C)C(OC(N)=O)C(C)=CC(C)C1OC` (centres undefined) here?
Answer: The inhibition was 72.5% (active).

Question: For `CCN1/C(=C/c2ccc3cc(C)cc(C)c3[n+]2CC)Sc2cc(C)ccc21`, which inhibition is on record?
Answer: The inhibition was 39.4%.

Question: With `CN(C)c1ccc(CNC(=O)CCNS(=O)(=O)c2cc(Br)cnc2N)cc1` as the compound, how does the inhibition read?
Answer: The inhibition was 31.5%.

Question: For `CN(Cc1ccccc1)c1ncnc(N)c1[N+](=O)[O-]`, which inhibition is on record?
Answer: Its inhibition is 41.4%.

Question: For `c1ccc(-c2noc(-c3ccc4c(c3)OCO4)n2)nc1`, which inhibition is on record?
Answer: The inhibition was 17.6%.

Question: `COc1ccc2cc3c(N)nn(C(=O)c4ccc(F)cc4)c3nc2c1` was tested. Which inhibition did it give?
Answer: The inhibition was 69.8% (active).

Question: `O=C(/C=C/c1ccc(OCCCF)cc1)Nc1ccnc(-c2cccnc2)n1` was tested. Which inhibition did it give?
Answer: Its inhibition is 17.1%.

Question: Which inhibition does the source give for `CCCCNc1nc2c(c(=O)n(C)c(=O)n2C)n1Cc1cccc(OC)c1` here?
Answer: The inhibition was 11.7%.

Question: `CN1CCN(c2ncnc3scc(-c4ccccc4Cl)c23)CC1` was tested. Which inhibition did it give?
Answer: Its inhibition is 59.6% (active).

Question: How did the inhibition turn out when `O=C(N/N=C/c1ccccc1O)/C(=C/c1ccccc1)CCO` was run?
Answer: Its inhibition is 16.7%.
